According to PubChem BioAssay (NCATS):
Inconclusive results are not listed. Unmarked numbers belong to inactive results. Active and inactive are the calls of the source. Calls follow the shape of the dose curve; as a rule, active = well fitted cell-killing curve with a large enough effect; inconclusive = small, poorly fitted or top-dose-only effect, or effect the other way; inactive = no such curve, though single readings can be large or run the other way. Peptide text beside a SMILES is read from it.

Assay: Quantitative High-Throughput drug screen in 47 multiple myeloma cell lines against the NCATS MIPE library collection: PCM6_Riken cell viability assay (AID 1919870);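 as to viability (% of control): 100% = DMSO-only wells and 0% = media-only wells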
Details: CellTiter-Glo ATP, 48 h; series mostly up to 45.8 µM; viability (% of control): at the top concentration
Method in brief: (§1)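 Readout: median RLU from CellTiter-Glo after 5 min at room temperature. Preceding step was 48 h drug treatment of 500 cells/well at 37 °C, 5% CO2, with DMSO-only and media-only control wells.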
Also: nearly all actives have a fitted effect of over 30% in size.
Potency is read from the fitted curve at half-maximal effect.

Compound	viability (% of control) [%]	Potency
Nc1cc(C(Cl)=C(Cl)Cl)c(S(N)(=O)=O)cc1S(N)(=O)=O	92.6	–
COC(=O)[C@H](Cc1ccccc1)NC(=O)[C@@H](N)CC(=O)O (H-Asp-Phe-OMe)	97	–
O=c1ccc2ccc(O)c(O)c2o1	–	13.2 µM (active)
O=C(NCCO[N+](=O)[O-])c1cccnc1	113	–
Cc1ccc(Nc2nccc(N(C)c3ccc4c(C)n(C)nc4c3)n2)cc1S(N)(=O)=O	–	4.69 µM (active)
NS(=O)(=O)c1cc(C(=O)O)c(NCc2ccco2)cc1Cl	87.2	–
COc1c(O)cc2c(c1O)[C@@H]1O[C@H](CO)[C@@H](O)[C@H](O)[C@H]1OC2=O	111	–
Cc1cccc(CN2CCN(C(c3ccccc3)c3ccc(Cl)cc3)CC2)c1 (stereo unspecified)	–	16.6 µM (active)
Cc1cc(=O)c2c(O)c3c(O)cc(=O)c4c3c3c(cc(O)c1c23)C(C)(C)C=4O	–	1.87 µM (active)
CN(C)[C@@H](CCOc1cccc2ccccc12)c1ccccc1	–	18.7 µM (active)
CCCCCCCCCCCCCCCCCCCCCCO	104	–
CC(C)c1nc(CN(C)C(=O)N[C@H](C(=O)N[C@@H](Cc2ccccc2)C[C@H](O)[C@H](Cc2ccccc2)NC(=O)OCc2cncs2)C(C)C)cs1	87.3	–
CCC1=C(C)CN(C(=O)NCCc2ccc(S(=O)(=O)NC(=O)NC3CCC(C)CC3)cc2)C1=O (stereo unspecified)	128	–

Assay: Quantitative High-Throughput drug screen in 47 multiple myeloma cell lines against the NCATS MIPE library collection: RPMI8226_ATCC cell viability assay (AID 1919871)
Details: RPMI8226 myeloma viability, CellTiter-Glo ATP luminescence, 48 h; series mostly up to 45.8 µM; viability (% of control): at the top concentration
Method in brief: as §1

Compound	viability (% of control)	Potency
C[Se]CCC(N)C(=O)O (stereo unspecified)	86.1% [at 92.2 µM]	–
NS(=O)(=O)c1cc(C(=O)O)c(NCc2ccco2)cc1Cl	87.8%	–
Nc1nc(Cl)nc2c1ncn2[C@H]1C[C@H](O)[C@@H](CO)O1	105%	–
COc1c(O)cc2c(c1O)[C@@H]1O[C@H](CO)[C@@H](O)[C@H](O)[C@H]1OC2=O	114%	–
Cc1cc(=O)c2c(O)c3c(O)cc(=O)c4c3c3c(cc(O)c1c23)C(C)(C)C=4O	–	1.48 µM (active)
COc1cc2c(cc1OC)C1CC(=O)C(CC(C)C)CN1CC2 (stereo unspecified)	–	5.9 µM (active)
CN1C(C(=O)Nc2ccccn2)=C(O)c2sccc2S1(=O)=O	109%	–
CN(C)[C@@H](CCOc1cccc2ccccc12)c1ccccc1	–	16.6 µM (active)
Cc1ccc(NC(=O)c2ccc(CN3CCN(C)CC3)cc2)cc1Nc1nccc(-c2cccnc2)n1	112%	–
CC(C)[C@H](N)C(=O)OCCOCn1cnc2c(=O)[nH]c(N)nc21	111%	–
CCCCCCCCCCCCCCCCCCCCCCO	108%	–
O=C1c2c(O)cc(O)cc2OC(c2ccc(O)c(O)c2)C1O (stereo unspecified)	141%	–
CCC1=C(C)CN(C(=O)NCCc2ccc(S(=O)(=O)NC(=O)NC3CCC(C)CC3)cc2)C1=O (stereo unspecified)	112%	–
